Several values for one entry are separate records, joined by “and”; a condition that tells them apart may be missing. Equal entries are not always repeated. More than one record can exist for a structure, and the calls need not agree. Activity calls are given as the source filed them. How the source made its calls: active means hit-call score of the fitted dose curve at least 0.9, where 1 is the maximum; inactive means score below 0.9.
Columns and labels:
[1] = BSK_CASM3C_SRB: Viability Assessment in the BioMAP Diversity Plus: CASM3C Assay (AID 2283050); conditions: primary human coronary artery smooth muscle cells;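 further: total protein by SRB staining as cytotoxicity measure in parallel cultures; cells exposed to compound for 24 h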
[2] = read-out: Thrombomodulin, THBD (gene 7056); test: BSK_CASM3C_Thrombomodulin: BioMAP Diversity Plus: CASM3C Assay for Thrombomodulin Biomarker Activity (AID 2283051); conditions: primary human coronary artery smooth muscle cells; actives raise or lower the signal;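 further: thrombomodulin protein level measured by ELISA 24 h after dosing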
[3] = read-out: Tissue Factor, F3 (gene 2152); test: BSK_CASM3C_TissueFactor: BioMAP Diversity Plus: CASM3C Assay for Tissue Factor Biomarker Activity (AID 2283052); conditions: primary human coronary artery smooth muscle cells; actives raise or lower the signal;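 further: cell surface tissue factor protein level read by ELISA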
[4] = read-out: Interferon-gamma inducible Protein 10 (IP10), CXCL10 (gene 3627); test: BSK_hDFCGF_IP10: BioMAP Diversity Plus: hDFCGF Assay for Interferon-gamma inducible Protein 10 (IP10) Biomarker Activity (AID 2283053); conditions: primary human foreskin fibroblasts; actives raise or lower the signal
Summary of the method: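 ELISA read-out of IP-10 (CXCL10) from primary human skin fibroblasts, 24 h after compound addition. Gain or loss of signal versus DMSO baseline, bidirectional curve fitting.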

[5] = read-out: Urokinase-type plasminogen activator receptor (uPAR), PLAUR (gene 5329); test: BSK_CASM3C_uPAR: BioMAP Diversity Plus: CASM3C Assay for Urokinase-type plasminogen activator receptor (uPAR) Biomarker Activity (AID 2283054); conditions: primary human coronary artery smooth muscle cells; actives raise or lower the signal;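 further: cell-surface uPAR protein level quantified by ELISA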
[6] = read-out: Vascular cell adhesion molecule 1 (VCAM1), VCAM1 (gene 7412); test: BSK_CASM3C_VCAM1: BioMAP Diversity Plus: CASM3C Assay for Vascular cell adhesion molecule 1 (VCAM1) Biomarker Activity (AID 2283055); conditions: primary human coronary artery smooth muscle cells; actives raise or lower the signal;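 further: VCAM-1 protein level quantified by ELISA on the cells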
[7] = read-out: Collagen III, COL3A1 (gene 1281); test: BSK_hDFCGF_CollagenIII: BioMAP Diversity Plus: hDFCGF Assay for Collagen III Biomarker Activity (AID 2283056); conditions: primary human foreskin fibroblasts; actives raise or lower the signal
Summary of the method: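 ELISA read-out of collagen III from human skin fibroblast cultures sampled 24 h post-dosing. Values were derived by bidirectional fitting relative to the DMSO vehicle control.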

[8] = read-out: Epidermal growth factor receptor (EGFR), EGFR (gene 1956); test: BSK_hDFCGF_EGFR: BioMAP Diversity Plus: hDFCGF Assay for Epidermal growth factor receptor (EGFR) Biomarker Activity (AID 2283057); conditions: primary human foreskin fibroblasts; actives raise or lower the signal
Summary of the method: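 ELISA readout of EGFR on human dermal fibroblasts (primary foreskin cells), 24 h post-dosing; bidirectional curve fit vs DMSO baseline, gain or loss of signal scored.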

[9] = read-out: Interleukin-8 (IL8), CXCL8 (gene 3576); test: BSK_hDFCGF_IL8: BioMAP Diversity Plus: hDFCGF Assay for Interleukin-8 (IL8) Biomarker Activity (AID 2283058); conditions: primary human foreskin fibroblasts; actives raise or lower the signal
Summary of the method: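 Cells used are human skin primary fibroblasts. Chemical is added, cultures run 24 h, then IL-8 is quantified by ELISA, and gain or loss versus DMSO control is fitted in both directions.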

[10] = BSK_hDFCGF_Proliferation: Cell Proliferation Assessment in the BioMAP Diversity Plus: hDFCGF Assay (AID 2283059); conditions: primary human foreskin fibroblasts;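 further: curves fitted for both rise and fall of signal versus DMSO baseline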
Summary of the method: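 Primary human foreskin fibroblasts, sub-confluent; […]; 10% TCA fix, 0.1% SRB stain, A560 total protein. Gain/loss fitted bidirectionally vs DMSO control.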

[11] = read-out: Macrophage colony-stimulating factor (MCSF), CSF1 (gene 1435); test: BSK_hDFCGF_MCSF: BioMAP Diversity Plus: hDFCGF Assay for Macrophage colony-stimulating factor (MCSF) Biomarker Activity (AID 2283060); conditions: primary human foreskin fibroblasts; actives raise or lower the signal
Summary of the method: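 Primary human foreskin fibroblasts dosed with chemical; 24 h later, M-CSF quantified by ELISA; curves fitted in both directions vs DMSO negative control.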

[12] = BSK_hDFCGF_SRB: Viability Assessment in the BioMAP Diversity Plus: hDFCGF Assay (AID 2283061); conditions: primary human foreskin fibroblasts;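 further: cells exposed to compound for 24 h before the read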
Summary of the method: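 Readout is SRB absorbance at 560 nm, reflecting total protein in parallel cultures of human foreskin fibroblasts harvested 24 h after chemical dosing. Activity was fitted bidirectionally relative to DMSO.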

[13] = read-out: TIMP metallopeptidase inhibitor 1 (TIMP1), TIMP1 (gene 7076); test: BSK_hDFCGF_TIMP1: BioMAP Diversity Plus: hDFCGF Assay for TIMP metallopeptidase inhibitor 1 (TIMP1) Biomarker Activity (AID 2283062); conditions: primary human foreskin fibroblasts; actives raise or lower the signal
Summary of the method: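 Human skin fibroblasts (primary), hDFCGF system; compound exposure 24 h; TIMP-1 by ELISA; bidirectional fit vs DMSO negative control; overt cytotoxicity by SRB in parallel wells.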

[14] = read-out: Monokine induced gamma interferon (MIG), CXCL9 (gene 4283); test: BSK_hDFCGF_MIG: BioMAP Diversity Plus: hDFCGF Assay for Monokine induced gamma interferon (MIG) Biomarker Activity (AID 2283063); conditions: primary human foreskin fibroblasts; actives raise or lower the signal
Summary of the method: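 Chemicals were added to primary human foreskin fibroblast cultures, which were sampled 24 h later. MIG levels were then quantified by ELISA and responses fitted in both directions relative to DMSO.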

[15] = read-out: Vascular cell adhesion molecule 1 (VCAM1), VCAM1 (gene 7412); test: BSK_hDFCGF_VCAM1: BioMAP Diversity Plus: hDFCGF Assay for Vascular cell adhesion molecule 1 (VCAM1) Biomarker Activity (AID 2283065); conditions: primary human foreskin fibroblasts; actives raise or lower the signal;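 on AC50: VCAM-1 protein level quantified by ELISA after 24 h chemical exposure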
Summary of the method: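 Human foreskin fibroblast primary cells, chemical exposure 24 h; VCAM-1 by ELISA; bidirectional fit, DMSO = negative control/baseline.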

[16] = read-out: Plasminogen activator inhibitor-1 (PAI1), SERPINE1 (gene 5054); test: BSK_hDFCGF_PAI1: BioMAP Diversity Plus: hDFCGF Assay for Plasminogen activator inhibitor-1 (PAI1) Biomarker Activity (AID 2283066); conditions: primary human foreskin fibroblasts; actives raise or lower the signal
Summary of the method: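 ELISA readout of PAI-1 from primary human skin fibroblast cultures, 24 h after compound addition. Gain or loss of signal was fitted bidirectionally against DMSO baseline.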

[17] = read-out: Intercellular Adhesion Molecule 1 (ICAM1), ICAM1 (gene 3383); test: BSK_KF3CT_ICAM1: BioMAP Diversity Plus: KF3CT Assay for Intercellular Adhesion Molecule 1 (ICAM1) Biomarker Activity (AID 2283067); conditions: primary human keratinocytes with fibroblasts; actives raise or lower the signal
Summary of the method: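 ICAM-1 levels are measured by ELISA 24 h after dosing a primary human co-culture of keratinocytes and foreskin fibroblasts. Activity in either direction is fitted relative to DMSO vehicle.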

[18] = BSK_KF3CT_SRB: Viability Assessment in the BioMAP Diversity Plus: KF3CT Assay (AID 2283069); conditions: primary human keratinocytes with fibroblasts;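 further: total protein by sulforhodamine B staining as a cytotoxicity measure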
Summary of the method: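 SRB read-out at 560 nm (0.1% stain, TCA-fixed cells) gauges overt cytotoxicity in a human skin keratinocyte–fibroblast co-culture 24 h post-dosing. Signal change was fitted bidirectionally relative to DMSO control.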

[19] = read-out: Interferon-gamma inducible Protein 10 (IP10), CXCL10 (gene 3627); test: BSK_KF3CT_IP10: BioMAP Diversity Plus: KF3CT Assay for Interferon-gamma inducible Protein 10 (IP10) Biomarker Activity (AID 2283068); conditions: primary human keratinocytes with fibroblasts; actives raise or lower the signal
Summary of the method: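 In a primary skin co-culture of keratinocytes and fibroblasts, IP-10 is quantified by ELISA at 24 h after dosing. SRB staining of parallel wells monitors overt toxicity. Curves are fitted both directions against DMSO.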

[20] = read-out: Matrix Metallopeptidase 1 (MMP1), MMP1 (gene 4312); test: BSK_hDFCGF_MMP1: BioMAP Diversity Plus: hDFCGF Assay for Matrix Metallopeptidase 1 (MMP1) Biomarker Activity (AID 2283064); conditions: primary human foreskin fibroblasts; actives raise or lower the signal
Summary of the method: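 ELISA read-out of MMP1 from human foreskin fibroblasts (primary skin cells), 24 h post-dose. Gain or loss of signal was fitted bidirectionally versus DMSO negative control; cytotoxicity was checked by SRB in parallel cultures.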

Measured: AC50

CCN(CC)c1ccc(C=O)c(O)c1
active: [10] 30.4 µM
not listed: [19] | [20]
inactive: all other assays above

C[Si](Cl)(Cl)CCC(F)(F)C(F)(F)C(F)(F)C(F)(F)C(F)(F)C(F)(F)F
active: [4] 2.48 µM | [7] 0.332 µM | [10] 115 nM and 2.85 µM | [11] 605 nM | [13] 739 nM | [14] 1.26 µM and 1.52 µM | [15] 1.4 µM and 876 nM
inactive: [1] | [2] | [3] | [4] | [5] | [6] | [7] | [8] | [9] | [11] | [12] | [13] | [16] | [17] | [19] | [18]

C[C@]12CC[C@H]3C(=CCc4cc(O)ccc43)[C@@H]1CCC2=O
not listed: [20]
inactive: all other assays above

FC(F)(F)C(F)(F)C(F)(F)C(F)(F)C(F)(F)C(F)(F)CC[Si](Cl)(Cl)Cl
inactive: all assays above

O=C(O)CCC(F)(F)C(F)(F)C(F)(F)F
not listed: [20]
inactive: all other assays above

O=C(F)C1(F)C(F)(F)C(F)(F)C(F)(F)C(F)(F)C1(F)F
not listed: [20]
inactive: all other assays above

OCC(F)(F)C(F)(F)C(F)(F)C(F)(F)C(F)(F)C(F)(F)C(F)(F)C(F)(F)CO
inactive: [1] | [2] | [3] | [5] | [6] | [9]
active: [1] 43.2 µM | [4] 44.9 µM and 44.5 µM | [6] 40.9 µM | [7] 30 µM and 42.7 µM | [8] 47.8 µM and 48.7 µM | [9] 48 µM | [10] 39.8 µM and 47.9 µM | [11] 47.9 µM and 46.7 µM | [12] 38.3 µM and 54.8 µM | [13] 46.7 µM and 54.5 µM | [14] 44 µM and 45.1 µM | [15] 42.5 µM and 21.8 µM | [16] 54.9 µM and 56.4 µM | [17] 42.4 µM and 42.7 µM | [18] 50.9 µM and 44.1 µM

OCC(O)CC(F)(F)C(F)(F)C(F)(F)C(F)(F)F (stereo unspecified)
inactive: all assays above

CCN(CCO)S(=O)(=O)C(F)(F)C(F)(F)C(F)(F)C(F)(F)C(F)(F)C(F)(F)C(F)(F)C(F)(F)F
inactive: [3] | [7] | [8] | [9] | [13] | [17] | [18]
active: [1] 19.2 µM and 9.12 µM | [2] 13.4 µM and 10.3 µM | [4] 35.9 µM and 30 µM | [5] 11.1 µM and 30 µM | [6] 7.11 µM and 8.86 µM | [7] 8.31 µM | [9] 49.9 µM | [10] 7.13 µM and 8.13 µM | [11] 23.2 µM and 23.3 µM | [12] 21.9 µM and 2.95 µM | [14] 22.1 µM and 19.1 µM | [15] 30 µM and 12.8 µM | [16] 37.2 µM and 25.4 µM

Cc1cc(C)c(O)c(C(C)(C)C)c1
inactive: [2] | [8] | [9]
active: [1] 27.2 µM | [3] 27.4 µM | [4] 35.9 µM | [5] 31.2 µM | [6] 29.5 µM | [7] 20 µM | [10] 18.8 µM | [11] 34400 nM | [12] 35.2 µM | [13] 30100 nM | [14] 32.8 µM | [15] 34.7 µM | [16] 30.9 µM | [17] 35.1 µM | [19] 34.2 µM | [18] 33.5 µM

NC(=O)C(F)(F)C(F)(F)C(F)(F)C(F)(F)C(N)=O
not listed: [19] | [20]
inactive: all other assays above
